High-throughput results (PubChem BioAssay)
Compounds with a hit are over-represented: about 9% of the library has one in this group of screens.
LMNA splice mod – modulators of lamin A splicing; HeLa LMNA splicing GFP/RFP minigene ratio, 48 h; Potency, µM (top dose mostly 46.1 µM), for the others: at the top dose ratio change, negative = inhibition, actives largely listed as inhibitors; actives 0.01% (n = 200,000); AID 1487; active means well fitted inhibition curve with a large enough effect in the signal ratio, with a control signal flat, not every such curve was filed as active; inconclusive means small, poorly fitted or top-dose-only effect, or effect the other way, or a change in a side signal; the % refers to the signal ratio; further: on the % scale 0 is the no-effect control and ±100 the full control effect
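S3 HeLa stable clones carrying a lamin A-EGFP splicing minigene plus DsRed2 were seeded at 600 cells/well in Opti-MEM with 2% FBS, pin-dosed and incubated 48 h at 37°C. Acumen cytometry (488 nm) gave the GFP/RFP total-intensity ratio.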
HttQ103 aggreg – reduces HttQ103-GFP aggregates in PC12 cells | PC12 HttQ103-GFP aggregates, Acumen cytometry, 40 h | Potency, µM (doses to about 46.1 µM), for inactives: at the top dose activity change, negative = inhibition, usual class: inhibitors | actives 1.1% (n = 220,000); further: on the % scale 0 is the no-effect control and ±100 the full control effect; nearly all actives have a fitted effect of over 60% in size
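PC12/HTTQ103-GFP, ecdysone-inducible; teb 100 nM; cpd qHTS titration; GFP aggregates read on laser cytometer, Ex 488/Em 500-530 nm.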
ALDH1A1 block – blocks purified human ALDH1A1 activity; AID 1030; P00352; Purified ALDH1A1, NADH fluorescence, propionaldehyde substrate; actives 7.3% (n = 220,000); Potency, µM (top dose mostly 75.3 µM), without a hit: at the highest dose activity, negative = inhibition, actives largely listed as inhibitors; active means well fitted inhibition curve with a large enough effect, not every such curve was filed as active; inconclusive means small, poorly fitted or top-dose-only effect, or another doubt; inactive means no such curve, though single readings can be large or run the other way;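 further: plate controls were no enzyme wells and a reference inhibitor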
Target sequence (P00352 whole entry, looked up): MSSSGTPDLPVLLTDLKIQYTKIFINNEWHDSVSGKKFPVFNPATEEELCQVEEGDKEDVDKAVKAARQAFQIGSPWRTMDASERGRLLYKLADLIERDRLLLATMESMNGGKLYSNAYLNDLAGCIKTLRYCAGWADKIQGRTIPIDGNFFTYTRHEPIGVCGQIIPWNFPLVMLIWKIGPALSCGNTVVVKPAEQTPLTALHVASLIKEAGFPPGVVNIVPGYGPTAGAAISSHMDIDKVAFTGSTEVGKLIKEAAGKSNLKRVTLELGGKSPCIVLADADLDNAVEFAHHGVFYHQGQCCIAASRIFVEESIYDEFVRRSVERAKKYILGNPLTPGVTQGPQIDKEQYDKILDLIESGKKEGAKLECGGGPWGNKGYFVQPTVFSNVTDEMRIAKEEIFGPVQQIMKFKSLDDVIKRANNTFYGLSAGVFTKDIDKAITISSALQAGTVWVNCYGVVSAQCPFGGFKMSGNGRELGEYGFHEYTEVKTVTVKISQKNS
KinaseGlo FLuc – Kinase-Glo luciferase inhibition (counter-screen). Q27757. Kinase-Glo luciferase, ATP luminescence, 8 min. Potency, µM (titrated, usually from 38.3 µM), for the others: at the top dose activity change, negative = inhibition, hits mostly inhibitors. actives 0.28% (n = 200,000); further: on the % scale 0 is the no-effect control and ±100 the full control effect; nearly all actives have a fitted effect of over 60% in size
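Substrate mix (final 50 mM imidazole pH 7.2, 50 mM KCl, 7 mM MgCl2, 10 uM ATP, 0.01% Tween 20, 0.05% BSA) plus pin-tool compound, then Kinase-Glo detection mix; 8 min ambient, luminescence read.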
HTT cytoprotect – cytoprotection in Huntington HTT-Q103 PC12 cell model | PC12 HTT-Q103 induced, cytoprotection, ATP luminescence, 40 h | Potency, µM (highest dose often 56.4 µM), for inactives: cytoprotection (ATP increase), actives largely listed as activators | actives 0.14% (n = 230,000) | AID 1471; further: % of control where 0% means no effect; nearly all actives have a fitted effect of over 45% in size
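PC12 cells stably carrying ecdysone-inducible Htt exon 1 (Q103)–GFP were induced with 100 nM tebufenozide (final) alongside library compounds in a dose series. Cytoprotection was scored as retained ATP by ATPlite luminescence.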
HPGD inh – blocks human HPGD enzyme activity; Potency, µM, for inactives: top-dose activity change, negative = inhibition, usual class: inhibitors; purified HPGD, NADH fluorescence kinetic, PGE2 substrate; actives 4.3% (n = 150,000); AID 894; active means well fitted inhibition curve with a large enough effect, not every such curve was filed as active; inconclusive means small, poorly fitted or top-dose-only effect, or another doubt; inactive means no such curve, though single readings can be large or run the other way; further: on the % scale 0 is the no-effect control and ±100 the full control effect
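NADH formation kinetics: reaction with 30 uM PGE2 and 1 mM NAD+ (final), 20 nM enzyme, Tris-HCl pH 8 with Tween 20, after 15 min compound preincubation at room temperature. Fluorescence change, last versus first of five reads.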
The depositor's hits bear a star; [ ] = another dose, or the depositor's remark. Unless noted, the call rests on the fitted dose curve; in most records, active means well fitted curve in the direction sought with a large enough effect; inconclusive means small, poorly fitted or top-dose-only effect, or another doubt; inactive means no such curve, though single readings can be large; an effect the other way counts as inactive or inconclusive. Potency means the concentration at half of the fitted maximal effect.

`Nc1c(-c2ccccc2Cl)cnn1-c1cccc([N+](=O)[O-])c1` gave LMNA splice mod -10%, HttQ103 aggreg 11%, ALDH1A1 block -1%, KinaseGlo FLuc 1%, HTT cytoprotect -2% and HPGD inh 14µM*.
`O=C(c1cc2cc([N+](=O)[O-])ccc2oc1=O)N1CCOCC1` gave LMNA splice mod inconclusive, HttQ103 aggreg -12%[9.22 µM], ALDH1A1 block 13µM*, KinaseGlo FLuc -21% and HTT cytoprotect 8%[10 µM].
C/C(=N\NC(=O)CCCCCNC(=O)c1ccccc1)c1ccccc1O was read as LMNA splice mod 2%, HttQ103 aggreg inconclusive, ALDH1A1 block 8%, KinaseGlo FLuc -5%, HTT cytoprotect -15%[10 µM] and HPGD inh -10%.
`COn1c(=O)c(=O)n(O)c2ccccc21` gave LMNA splice mod 9%, HttQ103 aggreg 3%, ALDH1A1 block -2%, KinaseGlo FLuc -1%, HTT cytoprotect 7% and HPGD inh -21%.
Screening O=C(O)C1CCCCC1C(=O)Nc1ccc(Cl)cc1Cl (configuration not stated) returned LMNA splice mod -7%, HttQ103 aggreg 6%, ALDH1A1 block 4%, KinaseGlo FLuc 5%, HTT cytoprotect 0%[10 µM] and HPGD inh -7%.
For CCOCC(=O)Nc1nc2ccc(OCC)cc2s1 the results were LMNA splice mod -4%, HttQ103 aggreg inconclusive, ALDH1A1 block 16µM*, KinaseGlo FLuc -21%, HTT cytoprotect -67% and HPGD inh -5%.
For O=C(CCNc1ccc(Cc2ccncc2)cc1)c1ccc([N+](=O)[O-])cc1 the results were LMNA splice mod inconclusive, HttQ103 aggreg 1%[9.22 µM], ALDH1A1 block 0.11µM*, KinaseGlo FLuc 0% and HTT cytoprotect -27%[1.9 µM].
Screening CCc1ccc(/C=C2/C(=O)N(C)C(=S)N2CC(=O)OC)s1 returned LMNA splice mod inconclusive, HttQ103 aggreg 0%[9.22 µM], ALDH1A1 block -6%, KinaseGlo FLuc 7% and HTT cytoprotect -29%.
`CCOC(=O)c1ccc(NC2=CC(=O)CC(c3ccco3)C2)cc1` (configuration not stated) gave LMNA splice mod 3%[46 µM], HttQ103 aggreg 6%[9.22 µM], ALDH1A1 block inconclusive, KinaseGlo FLuc -3% and HTT cytoprotect -31%.
For O=C(NNS(=O)(=O)c1ccc(F)cc1F)C1Cc2c(ccc3ccccc23)O1 (configuration not stated) the results were LMNA splice mod 7%, HttQ103 aggreg inconclusive, ALDH1A1 block 2%, KinaseGlo FLuc -1%, HTT cytoprotect inconclusive and HPGD inh 3%.
CCCCn1c(/N=C/c2cc(OC)ccc2O)nc2ccccc21 was read as LMNA splice mod -10%, HttQ103 aggreg -11%, ALDH1A1 block 6% and HTT cytoprotect -17%[0.074 µM].
For CCN1C(=O)CC(N2CCN(c3ccc(C(=O)c4ccccc4)cc3)CC2)C1=O (configuration not stated) the results were LMNA splice mod inconclusive, HttQ103 aggreg 11µM*, ALDH1A1 block inconclusive, KinaseGlo FLuc -3%, HTT cytoprotect -6% and HPGD inh 22µM*.
Screening CC1CCCC(C)N1C(=O)CSc1nnnn1Cc1ccccc1 (configuration not stated) returned LMNA splice mod 6%, HttQ103 aggreg 7%, ALDH1A1 block -10%, KinaseGlo FLuc 0%, HTT cytoprotect -4% and HPGD inh -5%.
For Cc1ccc(-c2nc(N/N=C/c3ccncc3)c3ccccc3n2)cc1 the results were LMNA splice mod -9%, HttQ103 aggreg inconclusive, ALDH1A1 block inconclusive, KinaseGlo FLuc 2.2µM*, HTT cytoprotect -32%[10 µM] and HPGD inh -24%.
For COc1ccc(-c2nnc(SCCC(=O)O)n2-c2ccccc2)cc1OC the results were LMNA splice mod 7%, HttQ103 aggreg -4%, ALDH1A1 block 14%, KinaseGlo FLuc -2%, HTT cytoprotect -4%[10 µM] and HPGD inh -5%.
Screening CC1(C)Cc2nc3oc4c(=O)n(CC(=O)Nc5ccccc5)cnc4c3cc2CO1 returned LMNA splice mod -21%, HttQ103 aggreg 6%, ALDH1A1 block inconclusive, KinaseGlo FLuc -1%, HTT cytoprotect 5%[10 µM] and HPGD inh -9%.
CCn1c(SCc2ccccc2)nnc1C1CCCCC1 was read as LMNA splice mod -4%, HttQ103 aggreg -6%, ALDH1A1 block inconclusive and HTT cytoprotect -8%[10 µM].
Cc1ccc(-n2nnc3c(SCC(=O)NCc4ccco4)ncnc32)cc1 was read as LMNA splice mod -9%, HttQ103 aggreg inconclusive, ALDH1A1 block 0%, KinaseGlo FLuc -3%, HTT cytoprotect 29%[10 µM] and HPGD inh inconclusive.
For CCn1c(C)cc(/C=C2/NC(=O)N(c3ccccc3)C2=O)c1C the results were LMNA splice mod inconclusive, HttQ103 aggreg inconclusive, ALDH1A1 block 13µM*, KinaseGlo FLuc 2% and HTT cytoprotect -34%.
Screening CC(C)=NOC[C@@H](O)[C@@H]1O[C@@H]2OC(C)(C)O[C@@H]2[C@H]1O returned ALDH1A1 block 9%[13.5 µM] and HTT cytoprotect 23%[10 µM].
Cc1ccc(S(=O)(=O)Nc2cccc(-c3cn4ccsc4n3)c2)cc1 was read as LMNA splice mod inconclusive, HttQ103 aggreg -10%, ALDH1A1 block 16µM*, KinaseGlo FLuc 1%, HTT cytoprotect -24% and HPGD inh -3%.
`CC(C)(C)c1cc(CCC(=O)NNC(=S)NC(=O)c2ccccc2)cc(C(C)(C)C)c1O` gave LMNA splice mod inconclusive, HttQ103 aggreg inconclusive, ALDH1A1 block inconclusive, KinaseGlo FLuc 4%, HTT cytoprotect inconclusive and HPGD inh -18%.
Screening O=C1CN(C(=O)COc2ccccc2F)c2ccccc2N1 returned LMNA splice mod 11%, HttQ103 aggreg -5%, ALDH1A1 block 18µM*, KinaseGlo FLuc -2%, HTT cytoprotect inconclusive and HPGD inh -20%.
`Cn1c(=O)n(CCc2ccccc2)c(=O)c2c1nc1n2CCCN1CCc1ccccc1` gave LMNA splice mod inconclusive, HttQ103 aggreg inconclusive, ALDH1A1 block 11µM*, KinaseGlo FLuc 5%, HTT cytoprotect -24%[0.074 µM] and HPGD inh -11%.
Cc1ccccc1C(=O)Nc1nc2c(C)csc2c(=O)s1 was read as HttQ103 aggreg -32%[9.22 µM] and HTT cytoprotect -6%[10 µM].
CCn1c(SCC(=O)Nc2nonc2C)nnc1-c1ccco1 was read as LMNA splice mod 1%, HttQ103 aggreg 11%, ALDH1A1 block 14µM*, KinaseGlo FLuc -5%, HTT cytoprotect -30% and HPGD inh inconclusive.
